From PubChem BioAssay (EPA / NIEHS)
Inconclusive results are not listed. Where a structure was tested more than once in an assay, its records may differ in their call. Active and inactive are the calls of the source. Rule for the calls, unless noted: active = hit-call score of the fitted dose curve at least 0.9, where 1 is the maximum; inconclusive = response in the unintended direction; inactive = score below 0.9.

Tested on: not listed separately
Assay: CCTE_Mundy_HCI_iCellGluta_NOG_NeuriteCount: CCTE's Neurite Outgrowth Assay in iCellGluta cells for Neurite Count, Mundy Lab (AID 2284342);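 note: chemical exposure about 48 hours starting 2 hours after plating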
Settings: not given

Structure (SMILES)	outcome	AC50
CCC(C)(C)C(=O)OC1=C(c2ccc(Cl)cc2Cl)C(=O)OC12CCCCC2	inactive	–
O=S(=O)(O)C(F)(F)C(F)(F)C(F)(F)C(F)(F)C(F)(F)C(F)(F)C(F)(F)C(F)(F)F	inactive	–
O=C(O)C(F)(F)C(F)(F)C(F)(F)C(F)(F)C(F)(F)C(F)(F)C(F)(F)F	inactive	–
COP(=S)(OC)Oc1ccc([N+](=O)[O-])cc1	–	23.4 µM (active)
O=S1OCC2C(CO1)C1(Cl)C(Cl)=C(Cl)C2(Cl)C1(Cl)Cl (stereo not given)	–	23 µM (active)
CC[C@H](C)[C@H]1O[C@]2(C=C[C@@H]1C)C[C@@H]1C[C@@H](C/C=C(\C)[C@@H](O[C@H]3C[C@H](OC)[C@@H](O[C@H]4C[C@H](OC)[C@@H](O)[C@H](C)O4)[C@H](C)O3)[C@@H](C)/C=C/C=C3\CO[C@@H]4[C@H](O)C(C)=C[C@@H](C(=O)O1)[C@]34O)O2 (tested in a mixture with another compound)	–	3.36 µM (active)
O=C(O)COc1ccc(Cl)cc1Cl	inactive	–
CC(C)N(C(=O)COc1nnc(C(F)(F)F)s1)c1ccc(F)cc1	inactive	–
COP(=O)(OC)OC=C(Cl)Cl	–	49 µM (active)
O=[N+]([O-])/N=C1\NCCN1Cc1ccc(Cl)nc1	inactive	–
CNC(=O)CSP(=S)(OC)OC	inactive	–
CC1(C)C(C=C(Cl)Cl)C1C(=O)OC(C#N)c1ccc(F)c(Oc2ccccc2)c1 (stereo not given)	inactive	22.3 µM (active)
CC1(c2ccc(Oc3ccccc3)cc2)OC(=O)N(Nc2ccccc2)C1=O (stereo not given)	inactive	–

Tested on: SERPINA7 (gene 6906)
Assay: CCTE_GLTED_hTBG: CCTE's human Thyroxine-binding Globulin (TBG) Inhibition Assay, Great Lakes Toxicology and Ecology Division (GLTED) Lab (AID 2284343);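 note: active chemicals lower fluorescence versus DMSO baseline by displacing probe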
Settings: not given
In short: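 Human TBG incubated 2 h with test chemical; displacement of ANSA probe read by fluorescence, 380 nm excitation/475 nm emission. Loss of signal relative to DMSO.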

Structure (SMILES)	AC50
CC(C)OC(=O)Nc1cccc(Cl)c1	34.7 µM (active)
CC(C)(C)C(O)/C(=C\c1ccc(Cl)cc1Cl)n1cncn1 (stereo not given)	30.8 µM (active)
Oc1ccc(Cl)cc1Cc1ccccc1	1.07 µM (active)
C#CCN1C(=O)COc2cc(F)c(N3C(=O)C4=C(CCCC4)C3=O)cc21	8.38 µM (active)
CCN(CC)C(=O)SCc1ccc(Cl)cc1	22.4 µM (active)
C[C@H]1[C@H](c2ccc(Cl)cc2)SC(=O)N1C(=O)NC1CCCCC1	2.63 µM (active)
CCCN(CCC)c1c([N+](=O)[O-])cc(C(F)(F)F)cc1[N+](=O)[O-]	5.16 µM (active)
O=C(O)CCCOc1ccc(Cl)cc1Cl	20.7 µM (active)
Clc1ccccc1-c1nnc(-c2ccccc2Cl)nn1	0.23 µM (active)
CCC(C)Nc1c([N+](=O)[O-])cc(C(C)(C)C)cc1[N+](=O)[O-] (stereo not given)	22.3 µM (active)
O=C(NC(=O)c1c(F)cccc1F)Nc1ccc(OC(F)(F)C(F)OC(F)(F)F)c(Cl)c1 (stereo not given)	25 µM (active)
COP(=S)(OC)Oc1ccc(SC)c(C)c1	12 µM (active)
Oc1cc(Cl)ccc1Oc1ccc(Cl)cc1Cl	0.154 µM (active)

Tested on: not listed separately
Assay: CCTE_Deisenroth_H295R-HTRF_384WELL_ESTRADIOL: CCTE's H295R-HTRF Assay Evaluation of Estradiol Concentration, Deisenroth Lab (AID 2284361; active = hit-call score of the fitted dose curve at least 0.9, where 1 is the maximum; inactive = score below 0.9)
Settings: actives raise or lower the signal
In short: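 H295R cells exposed 48 h to chemicals at 0.001 - 100 uM final (nine points, triplicate); estradiol in conditioned medium measured by HTRF immunoassay, fitted bidirectionally versus DMSO. Viability by CellTiter-Glo on same plates.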

Structure (SMILES)	outcome	AC50
CC(C)(C)C(O)C(Oc1ccc(Cl)cc1)n1cncn1 (stereo not given)	inactive	–
CCCN(CCOc1c(Cl)cc(Cl)cc1Cl)C(=O)n1ccnc1	–	0.00173 µM (active)
CNC(=O)CSP(=S)(OC)OC	inactive	–
